Screens (PubChem)
Compounds with a hit are over-represented: about 0.47% of the library has one in this group of screens.
AID inh = Primary qHTS assay for inhibitors of Activation Induced Cytidine Deaminase (AID): AID signal | Single-stranded DNA cytosine deaminase (Homo sapiens), Q9GZX7 | Potency, µM (titrated, usually from 115 µM), actives largely listed as inhibitors | AID deamination FRET fluorescence, UDG-coupled, 4 h | AID 1347428, 2020 | 91,000 tested, 0.32% active; further: nearly all actives have a fitted effect of over 25% in size
Target sequence (Q9GZX7 whole entry, looked up): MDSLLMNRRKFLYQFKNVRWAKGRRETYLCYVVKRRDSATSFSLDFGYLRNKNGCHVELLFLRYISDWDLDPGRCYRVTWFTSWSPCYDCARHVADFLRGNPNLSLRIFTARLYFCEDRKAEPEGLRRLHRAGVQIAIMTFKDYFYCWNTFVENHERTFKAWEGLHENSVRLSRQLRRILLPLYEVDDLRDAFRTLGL
UDG counter = Primary qHTS assay for inhibitors of Activation Induced Cytidine Deaminase (AID): UDG Counterscreen signal | Potency, µM (series often up to 115 µM), inactives show at the highest dose activity change, negative = inhibition, actives largely listed as inhibitors | FRET deamination/UDG coupled assay, UDG read, 4 h | 91,000 tested, 0.14% active | AID 1347430, 2020 | Uracil-DNA glycosylase; further: nearly all actives have a fitted effect of over 65% in size
* = called active by the depositor; [ ] = dose if it differs, or a comment. The call rests on the fitted dose curve; in most records, active means well fitted curve in the direction sought with a large enough effect; inconclusive means small, poorly fitted or top-dose-only effect, or another doubt; inactive means no such curve, though single readings can be large; an effect the other way counts as inactive or inconclusive. On the % scale 0 is the no-effect control and ±100 the full control effect; potency means the concentration at half of the fitted maximal effect.

How did N#Cc1ccccc1OCc1ccccc1 do in these assays?
AID inh: inactive; UDG counter: 0.1%

What do the screens show for `COc1cc(OC)c(N(C)C(=O)c2cc3c(s2)-c2ccccc2OC3)cc1Cl`?
AID inh: inactive; UDG counter: -6.0%

What do the screens show for `O=C(NCc1cccs1)c1ccc2c(=O)n3nc(Nc4ccccc4)sc3nc2c1`?
AID inh: inactive; UDG counter: 0.1%

What do the screens show for `Cc1ccc(OCCCSc2nc(-c3ccc(C(C)(C)C)cc3)nc3cc(=O)[nH]n23)cc1C`?
AID inh: 44.7µM*; UDG counter: inconclusive

How did CCc1ccc(NC(=O)CSc2nc(C)c(C(=O)Nc3ccc(Cl)cc3)c(-c3ccc(OC)cc3)c2C#N)cc1 do in these assays?
AID inh: inconclusive; UDG counter: 89.1µM*

What do the screens show for `O=C(O)c1ccc(Nc2nc(-c3ccc(Cl)cc3)cs2)cc1O`?
AID inh: 79.4µM*; UDG counter: 25.8%

How did COc1ccc(C(=O)N(Cc2ccco2)Cc2ccc(C)o2)cc1 do in these assays?
AID inh: inactive; UDG counter: 12.5%[57.5 µM]

How did CN(C(=O)c1nc(-c2cccc(F)c2)n2c1CCCCC2)c1ccccc1F do in these assays?
AID inh: inactive; UDG counter: -2.1%

How did O=C(O)CSCc1cccc(Br)c1 do in these assays?
AID inh: inactive; UDG counter: 6.5%

Results for Nc1c(S(=O)(=O)O)cc(Nc2ccc(Nc3nc(Cl)nc(Nc4ccc(S(=O)(=O)O)cc4)n3)c(S(=O)(=O)O)c2)c2c1C(=O)c1ccccc1C2=O ?
AID inh: 22.4µM*; UDG counter: -19.2%

What do the screens show for `CCCN(C(=O)Cc1nc(-c2ccc(OC)cc2)no1)c1ccccc1C`?
AID inh: inconclusive; UDG counter: -2.9%

Results for N#Cc1ccc(/C=C/C(=O)c2ccc3c(c2)CCC3)cc1 ?
AID inh: inactive; UDG counter: -0.8%

Results for COc1cccc(NC(=O)Cn2c(=O)oc3cc(S(=O)(=O)N4CCCCC4)ccc32)c1 ?
AID inh: inactive; UDG counter: 89.1µM*

How did CC(C)(C)c1ccc(-c2nc(SCCOc3ccc(Cl)cc3)n3[nH]c(=O)cc3n2)cc1 do in these assays?
AID inh: inconclusive; UDG counter: -5.0%

What do the screens show for `Brc1ccccc1-c1nc2cc3c(cc2[nH]1)OCCO3`?
AID inh: inactive; UDG counter: 1.9%

How did COc1ccccc1C(=O)Nc1ccc(OCc2cc(=O)n3cccc(C)c3n2)cc1 do in these assays?
AID inh: inactive; UDG counter: 9.0%

How did O=C(c1cccn2c(=O)c3cc(Cl)ccc3nc12)N1CCN(c2ccccc2F)CC1 do in these assays?
AID inh: inactive; UDG counter: 79.4µM*

How did COC(=O)c1cnn(-c2ncnc3sc4c(c23)CCCC4)c1N do in these assays?
AID inh: inactive; UDG counter: 0.6%

Results for Cc1c(O)ccc2c(CN3CCN(c4cccc(C(F)(F)F)c4)CC3)cc(=O)oc12 ?
AID inh: inactive; UDG counter: 3.6%

How did CCC12CN3CC(CC)(CN(C1)C3c1ccc(C)cc1)C2=O (centres undefined) do in these assays?
AID inh: inactive; UDG counter: -11.3%

How did CCOc1ccc(CCNC(=O)c2cc3c(-c4ccc(OC)c(OC)c4)nn(C)c3s2)cc1OCC do in these assays?
AID inh: inconclusive; UDG counter: 79.4µM*

Results for O=C(NCCc1ccccc1Cl)c1sc2ncccc2c1-n1cccc1 ?
AID inh: 35.5µM*; UDG counter: -1.4%

How did COc1ccc(NC(=O)c2ccc(S(=O)(=O)NCC3CCCO3)cc2)cc1 (centres undefined) do in these assays?
AID inh: inactive; UDG counter: -3.6%

How did CCOC(=O)c1c(C)oc2nc(C)nc(N3CCN(c4cccc(C(F)(F)F)c4)CC3)c12 do in these assays?
AID inh: 14.1µM*; UDG counter: -7.2%

Results for CCCCC1CCC(C(=O)N2CC(=O)Nc3ccc(F)cc3C2c2ccc(F)cc2)CC1 (centres undefined) ?
AID inh: 35.5µM*; UDG counter: -22.7%

What do the screens show for `Cc1cccc(OCC(=O)N(Cc2ccc(N(C)C)cc2)Cc2ccco2)c1C`?
AID inh: inconclusive; UDG counter: -18.5%

Results for O=C(/C=C/Nc1ccc(Oc2ccccc2)cc1)c1ccc(Br)cc1 ?
AID inh: inactive; UDG counter: -6.3%

What do the screens show for `Cc1ccc(NC(=O)c2c(C)oc3ncnc(N4CCCCC4)c23)cc1Cl`?
AID inh: inactive; UDG counter: inconclusive

How did Cc1nn(-c2ccccc2)c(OC(=O)C(C)C)c1Sc1ccc(Cl)cc1 do in these assays?
AID inh: inconclusive; UDG counter: -21.1%

What do the screens show for `CC(C)CCSc1nc2c(c(=O)n(C)c(=O)n2C)n1C/C=C/c1ccccc1`?
AID inh: inactive; UDG counter: -9.5%

How did COc1ccc(CCNC(=O)Cn2c(=O)c3cccn3c3ccccc32)cc1OC do in these assays?
AID inh: inactive; UDG counter: 0.2%[57.5 µM]

What do the screens show for `COc1ccc(Nc2nc(Nc3ccc(F)cc3)nc3nccnc23)cc1`?
AID inh: 25.1µM*; UDG counter: 0.4%

Results for CCc1ccc(CSc2nc(-c3ccccc3F)nc3c2Cc2c(CO)cnc(C)c2O3)cc1 ?
AID inh: inactive; UDG counter: -1.8%

Results for Cc1ccccc1/C=C(/C#N)c1nc2ccccc2s1 ?
AID inh: inactive; UDG counter: -19.5%

What do the screens show for `Cc1cccc(C)c1OCCCCn1c(C2CC(=O)N(c3ccc(F)cc3)C2)nc2ccccc21` (centres undefined)?
AID inh: inconclusive; UDG counter: 79.4µM*

What do the screens show for `Cc1ccc(C)c(N2CCN(C(=O)c3cccn4c(=O)c5ccccc5nc34)CC2)c1`?
AID inh: inactive; UDG counter: 0.0%

How did Cc1cccc(Cn2c(-c3ccccc3)nc3ccccc32)c1 do in these assays?
AID inh: inconclusive; UDG counter: -19.5%[57.5 µM]

How did Cc1cc2c(cc1C)-c1ccccc1C2=O do in these assays?
AID inh: inactive; UDG counter: -12.9%

How did CCONC(=O)C(NC(=O)c1ccc(Cl)cc1Cl)C(C)C (centres undefined) do in these assays?
AID inh: inactive; UDG counter: 3.6%

Results for CCc1cccc(NC(=O)C2CCN(S(=O)(=O)c3cccc(-c4noc(C)n4)c3)CC2)c1 ?
AID inh: inactive; UDG counter: 79.4µM*

How did CCOc1ccc(-c2nc(CSCC(=O)N3CCN(c4cccc(C(F)(F)F)c4)CC3)c(C)o2)cc1 do in these assays?
AID inh: 31.6µM*; UDG counter: 28.6%

How did CCNC(=S)NNC(=O)C(C)C do in these assays?
AID inh: inactive; UDG counter: -0.3%

How did CCOc1ccc(NC(=O)CC2Nc3cccc4cccc(c34)NC2=O)cc1 (centres undefined) do in these assays?
AID inh: 50.1µM*; UDG counter: inconclusive

Results for O=C(COc1ccccc1Cl)OCc1cccc(COC(=O)COc2ccccc2Cl)c1 ?
AID inh: inactive; UDG counter: 6.1%

How did Cc1c(CO)[nH]c2ccc(Br)cc12 do in these assays?
AID inh: inactive; UDG counter: -7.9%

How did CC1CCN(S(=O)(=O)c2ccc(NC(=O)C3CC(=O)N(CCc4ccc(F)cc4)C3)cc2)CC1 (centres undefined) do in these assays?
AID inh: inactive; UDG counter: 89.1µM*

Results for CC(=O)Nc1cc(C)c(I)cc1C ?
AID inh: inactive; UDG counter: -5.6%
